These results are taken from PubChem BioAssay.

The nature of assay [1]: reduced mouse 2C T cell binding to pMHC/ICAM-1 vesicles – MLPCN validation set, flow cytometry, LFA-1/ICAM-1 modulator project, pilot screen (AID 2523;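 active = response below a set limit, under 55% cells CD8-positive and vesicle-bound, and CD8 cells' 90th-percentile brightness under 279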;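 for vesicle binding response: mean PE anti-B7-1 fluorescence of CD8+ cells relative to row control; 100% = QL9-loaded vesicles with DMSO vehicle in the same plate row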). As to conditions: 2C mouse CD8+ T cells, at 7 µM, stronger effect = lower value; double positive events: measured here: CD8+/vesicle+ event percentage. (Flow cytometry measures light scatter and fluorescence of single cells or particles in a stream.)

For assay [2], the target named is Integrin beta-1 (Homo sapiens) + Integrin alpha-4 (Homo sapiens) (UniProt P13612+P05556). Put plainly: alpha4beta1 integrin LIBS antibody binding reduction – U937 cells, HUTS-21 mAb, flow cytometry, validation set, VLA-4 allosteric modulator project, pilot screen (AID 2674;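 active = inhibition above 50%, about 3 SD of the validation set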;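 note: antibody binding induced by the VLA-4 ligand LDV present at three times its Kd; 0% = LDV ligand with antibody and no compound and 100% = antibody without LDV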). As to conditions: HUTS-21 LIBS mAb binding, at 6.7 µM, stronger effect = higher value.
Chain of Integrin beta-1 (Homo sapiens) + Integrin alpha-4 (Homo sapiens) (P05556 whole entry, looked up): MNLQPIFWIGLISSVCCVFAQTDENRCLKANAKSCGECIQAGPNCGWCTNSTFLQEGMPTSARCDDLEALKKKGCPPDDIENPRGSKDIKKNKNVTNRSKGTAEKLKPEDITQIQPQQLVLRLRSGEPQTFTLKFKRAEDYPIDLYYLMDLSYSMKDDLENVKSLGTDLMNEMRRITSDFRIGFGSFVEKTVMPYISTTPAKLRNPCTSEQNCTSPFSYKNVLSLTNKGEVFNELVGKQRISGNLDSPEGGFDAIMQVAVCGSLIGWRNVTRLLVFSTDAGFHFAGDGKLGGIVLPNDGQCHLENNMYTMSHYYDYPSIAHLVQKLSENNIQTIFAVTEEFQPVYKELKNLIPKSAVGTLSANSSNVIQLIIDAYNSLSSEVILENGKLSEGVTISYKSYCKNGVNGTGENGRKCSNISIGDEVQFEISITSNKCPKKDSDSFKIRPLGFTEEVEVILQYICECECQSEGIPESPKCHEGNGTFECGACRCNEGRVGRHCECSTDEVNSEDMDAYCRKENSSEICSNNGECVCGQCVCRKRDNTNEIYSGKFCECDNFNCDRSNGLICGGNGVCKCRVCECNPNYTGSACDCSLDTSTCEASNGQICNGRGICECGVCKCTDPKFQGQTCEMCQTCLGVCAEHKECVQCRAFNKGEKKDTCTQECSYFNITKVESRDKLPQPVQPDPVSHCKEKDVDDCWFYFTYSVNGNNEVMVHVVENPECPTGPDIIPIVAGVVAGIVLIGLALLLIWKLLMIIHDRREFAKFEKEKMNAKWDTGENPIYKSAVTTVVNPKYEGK
Chain of Integrin beta-1 (Homo sapiens) + Integrin alpha-4 (Homo sapiens) (P13612 whole entry, looked up): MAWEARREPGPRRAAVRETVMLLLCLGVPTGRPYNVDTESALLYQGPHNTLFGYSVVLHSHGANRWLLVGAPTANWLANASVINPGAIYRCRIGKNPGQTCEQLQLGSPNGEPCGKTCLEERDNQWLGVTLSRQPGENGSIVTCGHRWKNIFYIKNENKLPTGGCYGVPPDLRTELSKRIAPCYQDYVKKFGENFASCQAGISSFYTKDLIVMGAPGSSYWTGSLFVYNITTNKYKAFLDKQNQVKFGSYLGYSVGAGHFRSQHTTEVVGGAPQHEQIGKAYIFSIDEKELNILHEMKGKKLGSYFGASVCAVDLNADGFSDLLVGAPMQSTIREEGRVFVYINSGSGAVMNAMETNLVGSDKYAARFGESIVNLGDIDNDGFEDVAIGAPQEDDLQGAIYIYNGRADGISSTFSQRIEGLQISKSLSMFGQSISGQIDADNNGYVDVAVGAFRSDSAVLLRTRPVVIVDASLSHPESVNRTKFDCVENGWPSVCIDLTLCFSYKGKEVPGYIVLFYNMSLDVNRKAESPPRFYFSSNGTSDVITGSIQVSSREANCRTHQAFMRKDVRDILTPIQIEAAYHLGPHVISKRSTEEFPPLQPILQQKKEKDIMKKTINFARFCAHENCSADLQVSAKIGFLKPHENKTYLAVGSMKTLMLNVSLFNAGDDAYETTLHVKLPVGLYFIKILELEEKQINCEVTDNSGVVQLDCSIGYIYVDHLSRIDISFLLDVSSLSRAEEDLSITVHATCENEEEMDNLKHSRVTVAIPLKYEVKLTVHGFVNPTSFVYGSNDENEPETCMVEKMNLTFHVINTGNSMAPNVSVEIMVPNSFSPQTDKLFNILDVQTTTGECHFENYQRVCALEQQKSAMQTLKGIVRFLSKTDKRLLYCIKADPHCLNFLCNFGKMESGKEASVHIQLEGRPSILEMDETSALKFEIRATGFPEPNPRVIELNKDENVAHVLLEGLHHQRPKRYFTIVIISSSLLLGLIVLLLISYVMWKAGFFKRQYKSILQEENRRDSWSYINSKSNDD
Assay [3] can be described thus: calorie-restriction mimetic ROS inhibitors, yeast – validation compound set, pilot screen (AID 2706;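 active = superoxide response below 65% of plate, a cut near 3 SD across the whole screen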;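 note: yeast exposed to compound for one week at 30 degrees C before staining; 100% = mean of all compound wells on the same plate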). As to conditions: S. cerevisiae aging, superoxide DHE fluorescence; at 10 µM; stronger effect = lower value.
In assay [4] the target is Beta-adrenergic receptor kinase 1 (Homo sapiens) (UniProt P25098). Put plainly: GRK2 binders displacing RNA aptamer, biochemical, validation, human GRK2, bead flow cytometry (AID 488806;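 active = aptamer binding inhibition above 30%, about 3 SD of noise from non-fluorescent compounds; inactive = inhibition at or below 30%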). Conditions: bead-bound GRK2, FAM-aptamer displacement, at 10 µM, stronger effect = higher value.
Chain of Beta-adrenergic receptor kinase 1 (Homo sapiens) (P25098 whole entry, looked up): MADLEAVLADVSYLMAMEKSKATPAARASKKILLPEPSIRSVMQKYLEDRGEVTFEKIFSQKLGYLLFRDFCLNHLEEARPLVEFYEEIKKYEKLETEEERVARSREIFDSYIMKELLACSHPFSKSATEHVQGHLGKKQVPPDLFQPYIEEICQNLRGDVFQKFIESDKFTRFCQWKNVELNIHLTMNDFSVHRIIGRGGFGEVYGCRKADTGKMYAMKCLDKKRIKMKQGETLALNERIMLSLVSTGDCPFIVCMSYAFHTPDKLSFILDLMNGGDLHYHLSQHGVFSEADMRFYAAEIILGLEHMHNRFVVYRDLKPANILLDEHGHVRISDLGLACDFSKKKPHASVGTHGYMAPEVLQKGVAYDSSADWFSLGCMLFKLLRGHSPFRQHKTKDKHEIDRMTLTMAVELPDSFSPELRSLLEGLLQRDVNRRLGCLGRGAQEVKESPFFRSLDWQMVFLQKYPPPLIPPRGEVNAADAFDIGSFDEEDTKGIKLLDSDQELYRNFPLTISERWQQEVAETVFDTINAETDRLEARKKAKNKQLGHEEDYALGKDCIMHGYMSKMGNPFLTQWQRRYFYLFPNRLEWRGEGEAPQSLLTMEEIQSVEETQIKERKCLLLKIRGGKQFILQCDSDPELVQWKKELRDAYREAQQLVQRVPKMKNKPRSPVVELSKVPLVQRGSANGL
In assay [5] the target is AP-2 complex subunit beta (Homo sapiens) (UniProt P63010). Put plainly: beta-arrestin/AP2 interaction blockers – biochemical, validation set, GST-AP2 beads, flow cytometry, pilot screen (AID 504541;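 active = inhibition above 54%, about 3 SD of non-fluorescent compounds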;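 note: AP2 carries R879A mutation and is captured from E. coli lysate; bead-bound FITC arrestin peptide fluorescence measuring arrestin peptide binding to AP2; 0% = DMSO wells and 100% = excess unlabeled arrestin peptide control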). As to conditions: FITC arrestin peptide, at 10 µM, stronger effect = higher value.
The nature of assay [6]: cytosolic pH regulators acting via V-ATPase – S. cerevisiae, pHLuorin, HTS validation (AID 504600; in the data active = response above about 15%;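 note: plate controls were DMSO for no effect and reference compound for full effect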). Conditions: V-ATPase proton transport, at 10 µM, stronger effect = higher value.
Assay [7] deals with anti-desmoglein-3 scFv antibody binding to human DSG3. Put plainly: blockers of pathogenic pemphigus antibody–desmoglein-3 binding – biochemical, validation compound set, bead-based, flow cytometry, pilot screen (AID 588368;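 active = binding below the plate cutoff, the plate median minus 3 SD, with a reading above zero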;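 note: signal is the median channel fluorescence of bead-bound GFP antibody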). As to conditions: Protein G beads, DSG3-Fc, scFv-GFP binding, at 10 µM, stronger effect = lower value.
The test system of assay [8] is Botulinum neurotoxin type F light chain protease (Clostridium botulinum). Put plainly: Clostridium botulinum type F light chain protease inhibitors, microsphere substrate cleavage, validation (AID 588459). As to conditions: multiplex microsphere protease substrate cleavage assay, flow cytometry; at 10 µM; stronger effect = higher value.
Assay [9] has as its target Botulinum neurotoxin type A (Clostridium botulinum) (UniProt P0DPI0). Put plainly: BoNT/A light chain protease inhibitors, biochemical, multiplex microsphere flow cytometry, validation set (AID 588460). As to conditions: at 10 µM, stronger effect = higher value.
For assay [10], the target named is Lethal factor (Bacillus anthracis) (UniProt P15917). Put plainly: Bacillus anthracis lethal factor inhibition, microsphere flow cytometry protease assay, validation at 10 µM (AID 588461). Conditions: multiplex microsphere protease cleavage assay, stronger effect = higher value.
Chain of Lethal factor (Bacillus anthracis) (P15917 whole entry, looked up): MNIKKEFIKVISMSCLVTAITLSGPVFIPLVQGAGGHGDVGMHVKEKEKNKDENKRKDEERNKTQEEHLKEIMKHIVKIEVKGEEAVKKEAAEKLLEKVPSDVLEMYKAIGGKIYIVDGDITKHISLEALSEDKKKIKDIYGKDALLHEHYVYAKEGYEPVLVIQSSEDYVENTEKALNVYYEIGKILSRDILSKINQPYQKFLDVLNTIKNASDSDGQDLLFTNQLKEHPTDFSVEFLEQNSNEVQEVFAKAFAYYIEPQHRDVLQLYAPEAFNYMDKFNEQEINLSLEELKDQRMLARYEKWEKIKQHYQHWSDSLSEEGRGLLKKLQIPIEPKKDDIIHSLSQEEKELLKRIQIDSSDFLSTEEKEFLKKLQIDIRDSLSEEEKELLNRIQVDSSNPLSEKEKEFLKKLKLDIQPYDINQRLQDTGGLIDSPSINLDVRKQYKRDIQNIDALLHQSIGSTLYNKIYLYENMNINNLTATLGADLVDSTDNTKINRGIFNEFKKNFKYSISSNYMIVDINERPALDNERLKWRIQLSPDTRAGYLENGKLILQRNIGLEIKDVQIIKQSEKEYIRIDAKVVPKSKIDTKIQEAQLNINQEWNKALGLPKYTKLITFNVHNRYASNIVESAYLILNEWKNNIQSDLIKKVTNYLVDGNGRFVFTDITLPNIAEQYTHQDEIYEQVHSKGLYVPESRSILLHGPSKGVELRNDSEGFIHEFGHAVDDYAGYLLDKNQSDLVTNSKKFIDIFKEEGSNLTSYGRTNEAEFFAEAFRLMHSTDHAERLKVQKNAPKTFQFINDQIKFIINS
The nature of assay [11]: Nile Red efflux blockade in pump-expressing yeast – validation compound set, multiplex, phenotypic, pilot screen (AID 588506;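 active = efflux inhibition above 0.42, the validation set average plus 4 SD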;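 note: Nile Red retained in cells so higher fluorescence means more efflux inhibition; 0 = negative control wells and 1 = enniatin B 25 µM full block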). Conditions: S. cerevisiae pump-expressing triplex, Nile Red efflux flow cytometry; at 10 µM; stronger effect = higher value.
Assay [12] has as its target ATP-binding cassette sub-family B member 6 (Homo sapiens) (UniProt Q9NP58). Put plainly: blockers of ABCB6-driven porphyrin uptake – K562-ABCB6 cells, flow cytometry, validation set, pilot screen (AID 588550;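 active = inhibition above the screen-wide mean plus 3 SD, about 51%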;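 note: 0% = DMSO wells and 100% = benzethonium chloride 70 µM positive control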). As to conditions: K562-ABCB6 porphyrin accumulation, 1 h, at 10 µM, stronger effect = higher value.
A short description of assay [13]: AML differentiation inducers, ER-HoxA9 marrow cells – cell-based, GFP/MAC1 double positive, flow cytometry, validation set, primary screen (AID 588685;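 active = differentiation response of at least 50%, scaled between solvent and reference control, from cells with both markers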;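 note: compound exposure lasts four days before antibody staining and flow analysis; 0% = DMSO wells and 100% = 5 µM fulvestrant positive control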). Conditions: stronger effect = higher value.
Assay [14] deals with Beta-2 adrenergic receptor (Homo sapiens) (UniProt P07550). Put plainly: agonist-induced loss of surface beta2AR – cell-based, FAP fluorogen, flow cytometry, validation set, pilot screen (AID 504459;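 active = percent response above 42, roughly 3 SD of non-fluorescent test compounds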;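 note: agonist-driven loss of surface beta2AR via internalization measured by FAP dye flow cytometry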). Conditions: Am2.2-beta2AR cells, at 10 µM, stronger effect = higher value.
Chain of Beta-2 adrenergic receptor (Homo sapiens) (P07550 whole entry, looked up): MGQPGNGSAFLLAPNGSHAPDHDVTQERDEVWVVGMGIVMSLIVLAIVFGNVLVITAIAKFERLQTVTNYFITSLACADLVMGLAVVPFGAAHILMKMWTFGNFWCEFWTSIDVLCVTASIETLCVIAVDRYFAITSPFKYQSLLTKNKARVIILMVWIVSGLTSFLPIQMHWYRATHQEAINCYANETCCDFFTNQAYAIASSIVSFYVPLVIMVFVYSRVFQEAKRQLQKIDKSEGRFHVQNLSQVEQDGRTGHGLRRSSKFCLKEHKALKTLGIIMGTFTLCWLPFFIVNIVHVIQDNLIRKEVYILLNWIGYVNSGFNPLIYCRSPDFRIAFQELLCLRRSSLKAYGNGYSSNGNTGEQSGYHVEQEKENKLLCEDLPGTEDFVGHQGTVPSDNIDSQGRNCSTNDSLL
Assay [15] can be described thus: hit retest on RPL19A-GFP reporter strain – cell-based, S. cerevisiae, flow cytometry, cherry picks, mother/daughter gates, confirmation (AID 2270;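 active = GFP response below 50% of the DMSO control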). Conditions: 3 h, at 10 µM, stronger effect = lower value, 100 = same GFP as DMSO wells.
Assay [16] can be described thus: yeast TOR pathway reporter LAP4-GFP change – cell-based, cherry picks, flow cytometry, mother/daughter gates, confirmation (AID 2271;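 active = GFP response above 150% of the DMSO control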;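 note: ratio of sample to DMSO plate mean so 100% equals DMSO level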). Conditions: S. cerevisiae LAP4-GFP strain, 3 h, at 10 µM, stronger effect = higher value.
Assay [17] can be described thus: TOR pathway reporter MEP2-GFP, retest of hits – S. cerevisiae, flow cytometry GFP, cherry picks, confirmation (AID 2272;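 active = GFP response above 150% of the DMSO control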;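 note: ratio of well signal to plate DMSO mean so 100% equals DMSO level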). Conditions: S. cerevisiae MEP2-GFP strain, 3 h, at 10 µM, stronger effect = higher value.
The nature of assay [18]: yeast AGP1-GFP fluorescence change, single-dose – cell-based, flow cytometry, S. cerevisiae, cherry picks, confirmation (AID 2273;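 active = GFP response above 150% of the DMSO level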;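 note: median GFP channel fluorescence over the whole cell population gate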). As to conditions: S. cerevisiae AGP1-GFP strain, 3 h, at 10 µM.
Assay [19] is described as follows: TOR pathway CIT2 reporter hit retest – S. cerevisiae, GFP fusion, cherry picks, mother/daughter gates, confirmation (AID 2274;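 active = GFP response above 150% of the DMSO level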). Conditions: S. cerevisiae CIT2-GFP strain, flow cytometry, 3 h, at 10 µM, stronger effect = higher value.
Setting [20] is: measured here: daughter cell gate.
Setting [21] is: measured here: mother cell gate.
The mark [22] stands for this setting: measured here: daughter cell gate response.
The mark [23] stands for this setting: measured here: mother cell gate response.

Where “and” joins values, the source holds several entries; their conditions need not be identical. Equal values may be shown once. Calls of active or inactive are those of the source. Unless noted, the rule behind the calls is not given here.

Chain of Botulinum neurotoxin type A (Clostridium botulinum) (P0DPI0 whole entry, looked up): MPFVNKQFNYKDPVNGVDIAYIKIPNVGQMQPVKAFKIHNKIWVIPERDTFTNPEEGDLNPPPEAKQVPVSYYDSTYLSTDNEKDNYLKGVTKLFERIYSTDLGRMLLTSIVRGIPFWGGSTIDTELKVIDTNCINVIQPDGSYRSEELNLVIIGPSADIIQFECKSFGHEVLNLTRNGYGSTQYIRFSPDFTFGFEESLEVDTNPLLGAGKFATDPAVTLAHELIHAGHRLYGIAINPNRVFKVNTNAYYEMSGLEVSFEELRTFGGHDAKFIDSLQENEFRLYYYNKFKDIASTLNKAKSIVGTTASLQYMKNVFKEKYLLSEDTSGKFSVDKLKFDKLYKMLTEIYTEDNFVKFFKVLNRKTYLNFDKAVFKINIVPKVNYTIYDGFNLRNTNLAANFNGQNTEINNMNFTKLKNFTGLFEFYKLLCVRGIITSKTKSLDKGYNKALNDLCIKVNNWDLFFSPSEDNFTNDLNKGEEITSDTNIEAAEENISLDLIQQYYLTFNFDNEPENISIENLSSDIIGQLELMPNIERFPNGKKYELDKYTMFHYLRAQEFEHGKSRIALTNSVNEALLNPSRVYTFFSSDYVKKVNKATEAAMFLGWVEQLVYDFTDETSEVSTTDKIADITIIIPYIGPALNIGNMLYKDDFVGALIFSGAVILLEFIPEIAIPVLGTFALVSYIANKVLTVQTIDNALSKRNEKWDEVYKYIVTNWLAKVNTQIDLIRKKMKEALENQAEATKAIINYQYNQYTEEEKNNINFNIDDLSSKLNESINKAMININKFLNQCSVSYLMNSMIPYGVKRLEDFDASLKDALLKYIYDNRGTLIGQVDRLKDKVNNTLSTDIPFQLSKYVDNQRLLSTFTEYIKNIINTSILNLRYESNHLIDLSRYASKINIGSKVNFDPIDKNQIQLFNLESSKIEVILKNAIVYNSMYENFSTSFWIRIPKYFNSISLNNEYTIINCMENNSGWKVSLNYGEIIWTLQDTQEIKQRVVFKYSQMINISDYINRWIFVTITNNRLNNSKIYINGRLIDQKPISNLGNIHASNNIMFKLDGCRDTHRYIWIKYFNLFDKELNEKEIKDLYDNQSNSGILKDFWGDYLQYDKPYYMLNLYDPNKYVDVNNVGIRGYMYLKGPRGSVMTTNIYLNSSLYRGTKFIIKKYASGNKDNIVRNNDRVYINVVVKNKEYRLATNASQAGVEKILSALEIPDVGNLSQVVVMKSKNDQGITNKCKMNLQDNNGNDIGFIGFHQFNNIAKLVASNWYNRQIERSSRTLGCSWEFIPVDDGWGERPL

In [1], `COc1ccc2c3c([nH]c2c1)C(C)=NCC3` had a double positive events of 57.1%. In assay [1], the vesicle binding response was 218% (inactive). Besides, the inhibition (commonly the drop in the measured response relative to a control, in per cent) is -16.1% (inactive) in assay [2]; 10.6% (inactive) in assay [5]; -22.6% (inactive) in assay [8]; -5.4% (inactive) in assay [9]; -104% (inactive) in assay [10]; -229% (inactive) in assay [12]. The superoxide response (% of plate) in [3] was 102% (inactive). For the same compound, the aptamer binding inhibition in assay [4] is -10% (inactive). The response in assay [6] was -11.3% (inactive). The binding (% of control) in assay [7] was 172% (inactive). For the same compound, in assay [11], the efflux inhibition (fraction of control) is -0.24 (inactive). In addition, in assay [13], the differentiation response is 20.8% (inactive).

In turn, `C[C@H]1CCCC(=O)CCCCCc2cc(O)cc(O)c2C(=O)O1` showed a double positive events in assay [1] of 60.2%. In assay [1], the vesicle binding response is 160% (inactive). Moreover, the inhibition in [2] is 0.59% (inactive); in [5], -10.7% (inactive); in assay [8], -0.4% (inactive); in assay [9], -1.7% (inactive); in assay [10] it was 4.1% (inactive); in assay [12], 0% (inactive). The superoxide response (% of plate) in assay [3] was 101% (inactive). The aptamer binding inhibition in [4] was -1% (inactive). In addition, the results for the response in assay [14] and in [6] were -25.5% (inactive) and 6% (inactive), respectively. Besides, the binding (% of control) in [7] was 106% (inactive). Further, the efflux inhibition (fraction of control) in [11] is -0.13 (inactive). Besides, in assay [13], the differentiation response was 5.85% (inactive).

In turn, `CC12CCC3C(CC=C4CC5(CCC43C)OCCO5)C1CCC2=O` (stereo not drawn) displayed a double positive events in assay [1] of 65.4%. Also, the vesicle binding response in assay [1] is 179% (inactive). Moreover, the inhibition was -9.06% (inactive) in assay [2]; -3.19% (inactive) in [5]; 4.6% (inactive) in assay [8]; -0.8% (inactive) in [9]; 3.9% (inactive) in assay [10]; 15% (inactive) in [12]. In addition, in assay [3], the superoxide response (% of plate) was 95.3% (inactive). Further, in assay [4], the aptamer binding inhibition is 3% (inactive). The response is 0.6% (inactive) in assay [14] and 0.24% (inactive) in [6]. Also, the binding (% of control) in assay [7] is 108% (inactive). Moreover, the efflux inhibition (fraction of control) in assay [11] is -0.24 (inactive). Further, the differentiation response in assay [13] was -4.09% (inactive).

Turning to `C[C@]12CC[C@@H]3c4ccc(O)c(O)c4CC[C@H]3[C@@H]1CC[C@@H]2O`, in [1], the double positive events is 51%. The vesicle binding response in assay [1] is 107% (inactive). Also, the inhibition in [2] is 27.7% (inactive); in [5] it was 1.47% (inactive); in assay [8], 0.2% (inactive); in assay [9] it was -0.1% (inactive); in assay [10] it was 2% (inactive); in [12], 7% (inactive). Besides, the superoxide response (% of plate) in [3] is 101% (inactive). Further, in assay [4], the aptamer binding inhibition is -1% (inactive). Moreover, in [6], the response is -0.32% (inactive). The binding (% of control) in assay [7] was 108% (inactive). The efflux inhibition (fraction of control) in assay [11] was -0.28 (inactive). In addition, the differentiation response in assay [13] was 3.03% (inactive).

Turning to `CN1[C@@H]2CC(OC(=O)[C@H](CO)c3ccccc3)C[C@H]1[C@@H]1O[C@@H]12` (stereo partly drawn), the inhibition in assay [8] was -2.9% (inactive); in [9], -2.7% (inactive) and -1% (inactive).

For `O=C1NC(=O)N(CCc2ccc(F)cc2)C(=O)/C1=C/c1ccco1`, the GFP response vs DMSO was 98% (inactive) in assay [15], 99.4% in assay [15] (setting [20]), 97% in assay [15] (setting [21]) and 94.4% (inactive) in [17]. The GFP response relative to DMSO in assay [16] is 104% (inactive); in [16] (setting [22]) it was 106%; in [16] (setting [23]), 104%. In addition, the GFP response, % of DMSO in assay [18] was 99.8% (inactive); in assay [19], 98.4% (inactive); in assay [19] (setting [20]) it was 100%; in assay [19] (setting [21]), 93.7%.

As to `CCC(COC(=O)c1cc(OC)c(OC)c(OC)c1)(c1ccccc1)N(C)C` (stereo not drawn), in assay [1], the double positive events stood at 73.3%. Also, the vesicle binding response in assay [1] was 306% (inactive). In addition, the inhibition in assay [2] is 1.44% (inactive); in [5] it was -3.75% (inactive); in assay [8], -3.5% (inactive); in [9], -2.8% (inactive); in assay [10], -8.8% (inactive); in [12] it was 15% (inactive). In addition, the superoxide response (% of plate) in assay [3] was 93.6% (inactive). Also, the aptamer binding inhibition in assay [4] is 1% (inactive). The response in assay [14] is -24.8% (inactive); in [6], -2.48% (inactive). The binding (% of control) in assay [7] was 98.7% (inactive). Besides, in [11], the efflux inhibition (fraction of control) was 0.04 (inactive). Besides, in assay [13], the differentiation response was -3.02% (inactive).

Take `CCC1(c2ccccc2)C(=O)NCNC1=O`: the inhibition in assay [8] was 0% (inactive); in assay [9], -0.9% (inactive).

In [1], `COc1cc(/C=C2\C(=O)NC(=O)N(c3ccccc3)C2=O)c([N+](=O)[O-])cc1OC` gave a double positive events of 61.7%. The vesicle binding response in [1] was 106% (inactive). The inhibition was 13.7% (inactive) in assay [2]; 5.39% (inactive) in assay [5]; -4.1% (inactive) in [8]; -1.1% (inactive) in assay [9]; -1.8% (inactive) in assay [10]; -21% (inactive) in assay [12]. The superoxide response (% of plate) in [3] was 102% (inactive). The aptamer binding inhibition in assay [4] is 3% (inactive). The response is 0.05% (inactive) in assay [14] and 3.62% (inactive) in [6]. The binding (% of control) in [7] was 105% (inactive). Also, the efflux inhibition (fraction of control) in assay [11] was -0.09 (inactive). For the same compound, the differentiation response in assay [13] was -8.96% (inactive).

The compound `c1ccc2c(c1)OCC(C1=NCCN1)O2` (stereo not drawn) returned a double positive events in assay [1] of 56.2%. The vesicle binding response in [1] was 163% (inactive). Also, the inhibition is 0.69% (inactive) in [2]; -3.31% (inactive) in [5]; -2.1% (inactive) in assay [8]; 0.1% (inactive) in assay [9]; 0.2% (inactive) in assay [10]; 7% (inactive) in assay [12]. For the same compound, the superoxide response (% of plate) in [3] was 90.8% (inactive). Moreover, the aptamer binding inhibition in assay [4] was 1% (inactive). Also, the response in assay [6] was 3.01% (inactive). Further, the binding (% of control) in assay [7] is 99.6% (inactive). For the same compound, the efflux inhibition (fraction of control) in assay [11] is -0.12 (inactive). Moreover, the differentiation response in assay [13] is -19.6% (inactive).

On to `O=C1NC(=S)NC(=O)C1=Cc1ccc2c(c1)CCN2CCCCl`, for which the GFP response vs DMSO in assay [15] was 98.4% (inactive); in assay [15] (setting [20]), 87.8%; in [15] (setting [21]), 86%; in assay [17], 103% (inactive). The GFP response relative to DMSO in assay [16] is 163% (active); in assay [16] (setting [22]) it was 110%; in [16] (setting [23]) it was 184%. For the same compound, the GFP response, % of DMSO in assay [18] is 87.8% (inactive); in [19], 85.7% (inactive); in assay [19] (setting [20]), 90.2%; in assay [19] (setting [21]) it was 76%.
